PubChem BioAssay (NCI)
This is part of a sample that, as a whole, favours compounds with a hit. Of some 83,000 tested, about 20% had one in any assay.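 Method: cells in 96-well plates; compound added at one concentration; 48 h incubation; percent growth measured; values under 10 scored active.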 Active and inactive are the calls of the source.

Tests used:
Assay in all cases: NCI-60 one-dose screen, 48 h (100 = growth as untreated, 0 = no growth, -100 = all killed)
Details in all cases: 10 µM unless noted
[1] = tested on: NCI-H23 lung
[2] = tested on: NCI-H226 lung
[3] = tested on: NCI-H322M lung
[4] = tested on: HOP-62 NSCLC
[5] = tested on: NCI-H460 lung
[6] = tested on: HOP-92 NSCLC
[7] = tested on: NCI-H522 lung
[8] = tested on: A549/ATCC NSCLC
[9] = tested on: 786-0 renal
[10] = tested on: COLO 205 colon
[11] = tested on: DU-145 prostate
[12] = tested on: K-562 leukemia
[13] = tested on: MALME-3M melanoma
[14] = tested on: MDA-MB-231 breast
[15] = tested on: RXF 393 renal
[16] = tested on: SF-268 CNS
[17] = tested on: SF-295 CNS
[18] = tested on: SF-539 CNS
[19] = tested on: UACC-257 melanoma
[20] = tested on: M14 melanoma

Measured: growth

COP(=O)(OC)/C(=N\NS(=O)(=O)c1ccc(C)cc1)c1ccccc1
inactive: [1] 91.5% | [2] 89.2% | [3] 102% | [4] 95.5% | [5] 101% | [6] 106% | [7] 126% | [8] 104% | [9] 94.7% | [10] 109% | [11] 106% | [12] 120% | [13] 104% | [14] 119% | [15] 76.6% | [16] 119% | [17] 117% | [18] 95% | [19] 112% | [20] 93.3%

O=C(NS(=O)(=O)c1ccccc1)n1cc(-c2ccncc2)c(-c2ccc(Cl)c(O)c2)n1
inactive: [1] 104% | [2] 103% | [3] 103% | [4] 119% | [5] 107% | [6] 99.6% | [7] 85.4% | [8] 98.3% | [9] 100% | [10] 111% | [11] 104% | [12] 88.9% | [13] 27.6% | [14] 112% | [15] 107% | [16] 97.7% | [17] 107% | [18] 97.6% | [19] 91.6% | [20] 34.2%

O=C(c1ccccc1)C1OC1c1ccc([N+](=O)[O-])cc1 (stereo not given)
inactive: [1] 48.1% | [2] 67.7% | [3] 106% | [4] 86.4% | [5] 84% | [6] 61.5% | [7] 31.4% | [8] 85.6% | [9] 83.3% | [10] 112% | [11] 67.9% | [12] 32.6% | [13] 83.6% | [14] 78.4% | [15] 77.8% | [16] 79.2% | [17] 97% | [18] 96.5% | [19] 68.1% | [20] 48.2%

CCN(CC)CCCC(C)Nc1c2ccc(Cl)cc2nc2cc(OC)c(OC)cc12 (stereo not given)
active: [3] 0.383% | [5] -31.6% | [6] -9.58% | [8] 4.12% | [10] -33.6% | [12] -16.4% | [13] -74.1% | [14] -34.3% | [15] -13.4% | [18] -87.9% | [20] -73.7%
inactive: [1] 21% | [2] 32.3% | [4] 32.3% | [7] 14.9% | [9] 38.6% | [11] 22.6% | [16] 33.9% | [17] 44.5% | [19] 46.9%

COc1ccc(-c2cc(-c3ccccc3)nc(SCCCC(=O)NO)n2)cc1OC
inactive: [2] 10.4% | [3] 17.1% | [10] 23.7% | [18] 14.8%
active: [1] -2.44% | [4] 5.03% | [5] 1.88% | [6] -10.6% | [7] -22.8% | [8] -17.1% | [9] 0.761% | [11] 1.4% | [12] 3.02% | [13] -3.72% | [14] 6.56% | [15] -21.1% | [16] -19.2% | [17] -0.804% | [19] -18.2% | [20] -4.14%

O=[N+]([O-])c1cc(Cl)c2[nH]c3c(Cl)cc([N+](=O)[O-])cc3c2c1
active: [1] 9.08% | [2] -0.747% | [3] -0.868% | [5] -15.8% | [6] -14.3% | [7] -44% | [8] -42% | [9] 8.87% | [10] -73.6% | [12] 3.44% | [13] -16.5% | [14] -30.3% | [17] -35.5% | [19] -52.2%
inactive: [4] 15.3% | [11] 22.9% | [15] 12.4% | [16] 12.9% | [18] 23.8% | [20] 16.3%

COc1ccc2[nH]c(=O)c3c4ccccc4cn3c2c1
active: [5] 2.51% | [7] 3.62% | [10] 0.252% | [12] 4.25% | [15] -25.2% | [16] 1.5% | [17] -2.6% | [18] 9.14%
inactive: [1] 39.4% | [2] 37% | [3] 11.6% | [4] 39.3% | [6] 33.7% | [8] 40.1% | [9] 17.7% | [11] 11.3% | [13] 12.6% | [14] 28.5% | [19] 51.3% | [20] 23.9%

Cc1ccc(S(=O)(=O)Nc2c(Br)cc(Br)cc2C(N)=O)cc1
inactive: [1] 96% | [2] 102% | [3] 88.4% | [4] 109% | [5] 105% | [6] 94.4% | [7] 115% | [8] 117% | [9] 101% | [10] 103% | [11] 113% | [12] 119% | [13] 87.4% | [14] 103% | [15] 93.1% | [16] 109% | [17] 97.3% | [18] 101% | [19] 107% | [20] 94.5%

CC(C)(C)Nc1c(-c2cccs2)nc2ncccn12
inactive: [1] 96.6% | [2] 90.6% | [3] 98.7% | [4] 104% | [5] 102% | [6] 98.8% | [7] 80.3% | [8] 98.1% | [9] 104% | [10] 110% | [11] 105% | [12] 86.5% | [13] 99.9% | [14] 108% | [15] 98.9% | [16] 97.5% | [17] 99.5% | [18] 97.5% | [19] 90.5% | [20] 106%

COc1ccc(C2C(C#N)=C(N)Oc3c2ccc2ccccc32)cc1 (stereo not given)
active: [7] 3.93%
inactive: [1] 52.8% | [2] 39.4% | [3] 67.8% | [4] 37.3% | [5] 14.6% | [6] 48.4% | [8] 57.1% | [9] 73.1% | [10] 91.1% | [11] 78.4% | [12] 19.6% | [13] 47.9% | [14] 31.2% | [15] 36.5% | [16] 50.5% | [17] 24.2% | [18] 25.6% | [19] 75.1% | [20] 30.2%

O=C1C2(c3ccccc3)C(c3ccccc3)=C(c3ccccc3)C1(c1ccccc1)C1CC=CC12 (stereo not given)
active: [6] 1.51%
inactive: [1] 75.9% | [2] 74% | [3] 84.7% | [4] 102% | [5] 84.4% | [7] 71.3% | [8] 78.3% | [9] 85.9% | [10] 112% | [11] 101% | [12] 69.3% | [13] 82.9% | [14] 70.7% | [15] 84.6% | [16] 91.1% | [17] 68.1% | [18] 89.3% | [19] 78.4% | [20] 95.4%

COc1cc(-c2nn(C(=O)NS(=O)(=O)c3ccccc3)cc2-c2ccncc2)ccc1Cl
inactive: [1] 88.1% | [2] 66.9% | [3] 97.2% | [4] 58.9% | [5] 103% | [6] 28.3% | [7] 77% | [8] 71.9% | [9] 71.4% | [10] 70.6% | [11] 91.8% | [12] 101% | [13] 87.3% | [14] 70.5% | [15] 63% | [16] 58.6% | [17] 85.1% | [18] 74.8% | [19] 89.1% | [20] 78.4%

Nc1nc(-c2ccccc2)c(CCCOc2ccc(NC(=O)CBr)cc2)c(=O)[nH]1
inactive: [1] 94.4% | [2] 100% | [3] 135% | [4] 134% | [5] 108% | [6] 99.6% | [7] 71.8% | [8] 93.3% | [9] 115% | [10] 118% | [11] 104% | [12] 94.3% | [13] 123% | [14] 87.4% | [15] 106% | [16] 91.8% | [17] 117% | [18] 93.1% | [19] 86.9% | [20] 104%
